The target in test [1] is T1, Aspartate--tRNA(Asp/Asn) ligase (Mycobacterium tuberculosis (strain ATCC 25618 / H37Rv)) (UniProt P9WFW3). Note: in the data most compounds retested in dose-response had high values.
T1 sequence (whole entry): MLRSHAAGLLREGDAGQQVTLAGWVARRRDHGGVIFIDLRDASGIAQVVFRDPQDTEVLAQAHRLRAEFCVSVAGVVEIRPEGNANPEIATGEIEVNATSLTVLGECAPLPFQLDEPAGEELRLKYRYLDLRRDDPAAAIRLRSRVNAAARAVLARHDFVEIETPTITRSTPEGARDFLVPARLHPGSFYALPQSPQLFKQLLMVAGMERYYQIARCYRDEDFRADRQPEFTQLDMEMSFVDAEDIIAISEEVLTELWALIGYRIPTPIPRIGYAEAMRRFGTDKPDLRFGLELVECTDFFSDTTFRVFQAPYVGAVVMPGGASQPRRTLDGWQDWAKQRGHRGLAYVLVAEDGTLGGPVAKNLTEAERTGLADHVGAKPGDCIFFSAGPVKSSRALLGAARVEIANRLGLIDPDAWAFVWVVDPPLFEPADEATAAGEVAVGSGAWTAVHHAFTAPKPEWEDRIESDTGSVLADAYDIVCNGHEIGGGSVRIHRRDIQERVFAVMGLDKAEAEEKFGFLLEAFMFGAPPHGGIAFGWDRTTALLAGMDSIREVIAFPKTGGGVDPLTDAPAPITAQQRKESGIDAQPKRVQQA
Briefly: Assay for Asp RNA synthetase-1 from Mycobacterium tuberculosis. It counts as functional. The arrangement: scale not given: direction of the effect not stated beside the values. The note with it: 30 µM.

The target of test [2] is Shiga toxin 2 (Escherichia coli O157:H7) (UniProt P09385+P09386). Briefly: E. coli 0.157:H7 Shiga Toxin SOP - stx2 screening assay. It counts as functional. Also on record: scale not given: direction of the effect not stated beside the values. The note with it: 30 µM.

Structures are written as SMILES.

Our source for the Percent Effect values is ChEMBL document CHEMBL3988442, “University of Dundee, Small-Polar-MMV Screening Library” (2021).

For the compound `c1nc2n(n1)CC(NCc1csc(-c3ccsc3)n1)CC2` (centres undefined), the Percent Effect in test [1] was -1.92%; in test [2] it was -23.2%.
Regarding `CC(=O)N1CCn2cc(CNC(=O)c3cccn3C)nc2C1`, the values for the Percent Effect in test [1] and in test [2] were 1.43% and -9.92%, respectively.
Turning to `CS(=O)(=O)NCCCNC(=O)c1cccc(-n2cccc2)c1`, the Percent Effect in test [1] is -2.88%; in test [2], -28.3%.
In the case of `CCN(CC(=O)NC(C)C)S(=O)(=O)N1CCC(C)C1` (centres undefined), the Percent Effect in test [1] is 2.41%; in test [2], -3.8%.
In the case of `NC(=O)CSCC(=O)N1CCc2cc(Cl)cc(Cl)c2C1`, the Percent Effect in test [1] is 12.7%; in test [2], -44.7%.
Taken in the same sequence, the figures for `COCCN(C)C(=O)Nc1ccc2c(ccn2CCOC)c1` were -1.14% and -20.9%.
As for `CN(Cc1ccccn1)C1COC2(CCN(Cc3cccnc3)CC2)C1` (centres undefined), the Percent Effect in test [1] is -2.07%; in test [2], -24.6%.
As for `Cc1cc(C)n(C2CCCN(C(=O)COCC(F)(F)F)C2)n1` (centres undefined), the Percent Effect was -4.61% in test [1] and -2.74% in test [2].
Turning to `Cc1noc(C)c1-c1cccc(CC2CCN(C(=O)CCC(=O)O)C2)n1` (centres undefined), the Percent Effect in test [1] is -0.313%; in test [2] it was -17.7%.
Turning to `Cc1nc(C)n(CC2CCCN(CC(=O)Nc3nncs3)C2)n1` (centres undefined), the figures for the Percent Effect in test [1] and in test [2] were -4.19% and 25.6%, respectively.
On to `CC(C)CNc1nc(C(=O)/N=c2\[nH]nc(C(C)(C)C)s2)cs1`, for which the Percent Effect in test [1] is -0.96%; in test [2] it was -23.9%.
Take `CS(=O)(=O)NCCCN1CCCCC1c1cc2ccccc2[nH]1` (centres undefined): the Percent Effect is -1.17% in test [1] and -11.8% in test [2].
As to `COc1ccc(CN2CCc3ncnc(C4CCOC4)c3CC2)cc1` (centres undefined), the Percent Effect was -0.146% in test [1] and -53.7% in test [2].
`COC[C@H]1CCC[C@]12CN(CCc1ccccc1)CCO2`: the values for the Percent Effect in test [1] and in test [2] were -1.02% and -22%, respectively.
As for `O=C(c1cccnc1N1CCOCC1)N1CCCC(n2ccnc2)C1` (centres undefined), the Percent Effect in test [1] was -4.5%; in test [2], 31.6%.
`Cc1ncoc1C(=O)N1CCn2c(COCC3CC3)cnc2C1C` (centres undefined): the Percent Effect in test [1] is 7.95%; in test [2] it was -10.6%.
For `Fc1ccc2c(c1)C(NCc1nnc3n1CCCCC3)CCCO2` (centres undefined) the same measures were -3.62% and -12.2%.
For `O=C(c1csc(-c2cccs2)n1)N1CCCC1Cn1cccn1` (centres undefined), the Percent Effect in test [1] amounted to 3.15%; in test [2] it was 37.2%.
For `Cc1nnc(NC(=O)CN2CCCC(Cn3cncn3)C2)s1` (centres undefined) the same measures were 2.66% and -3.39%.
For `CN(Cc1ccc(F)cc1)C(=O)NCC1(N2CCOCC2)CCSC1` (centres undefined) the same measures were -1.08% and -43.8%.
For `Clc1snnc1CN1CCCC(Cn2cncn2)C1` (centres undefined), the Percent Effect was -2.43% in test [1] and -33% in test [2].
For `Cc1cnn(CC2CCCN2CC(=O)N(C)Cc2ccc(C)o2)c1` (centres undefined) the same measures were 0.457% and -11.2%.
For `CN1CCN(C[C@@H]2OC[C@H]3CN(Cc4ccsc4)CC[C@H]32)CC1` the same measures were -4.08% and 3.13%.
Taken in the same sequence, the figures for `Cc1noc(C)c1C(=O)NCC(c1ccc(F)cc1)N(C)C` (centres undefined) were 1.51% and 16%.
Consider `Cc1ccc(C(=O)NS(=O)(=O)c2cccc3cnccc23)c(=O)[nH]1`, for which the Percent Effect in test [1] came out at 1.11%; in test [2] it was 1.19%.
For `CCN1CCC(NC(=O)CN2CCCCC2Cn2cc(C)cn2)CC1` (centres undefined) the same measures were -0.102% and -21.7%.
Regarding `CCN1CCn2nc(CCC(=O)N3CCCC3)cc2C1`, the Percent Effect is -0.386% in test [1] and -5.54% in test [2].
As to `Cc1cccc(CCC(=O)N2CCCC(c3cc(C(N)=O)[nH]n3)C2)c1` (centres undefined), the Percent Effect is -0.161% in test [1] and -10.2% in test [2].
As for `CC(C)(C)C(=O)NS(=O)(=O)c1ccc(C#N)cc1C(F)(F)F`, the Percent Effect in test [1] came out at 0.681%; in test [2] it was 21.9%.
Regarding `O=C(Cc1csc(-c2nnc[nH]2)n1)N1CCCC1Cn1cccn1` (centres undefined), the figures for the Percent Effect in test [1] and in test [2] were -4.54% and 5.43%, respectively.
In the case of `Cn1ccc(-c2cc(C(=O)N3CCOCC3)c3ccccn23)n1`, the Percent Effect in test [1] is 3.13%; in test [2] it was -17.8%.
For `Cc1n[nH]c(C)c1C1CCCN1C(=O)NCC(=O)NC(C)(C)C` (centres undefined) the same measures were 1.47% and -24.4%.
As to `O=C(c1ccc[nH]1)N1CCN(CC2CCOc3ccccc3C2)CC1` (centres undefined), the Percent Effect in test [1] is 4.96%; in test [2] it was -20.9%.
Taken in the same sequence, the figures for `CC(=O)Nc1nc(CN2CCCC2Cn2cncn2)cs1` (centres undefined) were -6.16% and -44%.
As for `CCn1cnnc1CNC(=O)N(C)Cc1ccc2c(c1)OCCO2`, the Percent Effect was found to be 14.5% in test [1] and 13.4% in test [2].
Consider `CCCN1CCC(NC(=O)NCCc2nc(CC)c(C)s2)CC1`, for which the Percent Effect in test [1] was -5.93%; in test [2], 19.2%.
For the compound `COCCN1CCN(Cc2cccc(C(N)=O)c2)CC1C` (centres undefined), the Percent Effect in test [1] is -1.6%; in test [2], -42.8%.
With `O=C(c1cn(-c2cc(N3CCOCC3)ncn2)cn1)N1CCSCC1`, the Percent Effect is -0.834% in test [1] and -38.5% in test [2].
`COCC(O)CNC(=O)c1cnc(-c2ccccc2)nc1O` (centres undefined): the Percent Effect in test [1] was 2.15%; in test [2], -7.39%.
`COCCOc1ccc(NC(=O)N2CCCC2c2ccncc2)cn1` (centres undefined): the Percent Effect in test [1] is 0%; in test [2], 19%.
For `Cc1cccc(OCCC(=O)N2CCCN(C(N)=O)CC2)c1C`, the Percent Effect turned out to be 0.542% in test [1] and 7.91% in test [2].
Consider `CC(=O)N1CCCC1c1cc(N2CCN(C3CCCC3)CC2)cc(C)n1` (centres undefined), for which the Percent Effect in test [1] is -4.16%; in test [2], 5%.
On to `CCNc1cc2c(nn1)CCN(C(=O)c1ccc(NC3CC3)nc1)C2`, for which the Percent Effect in test [1] is -0.723%; in test [2], 2.8%.
Take `CCS(=O)(=O)N(C)c1ccc(C(=O)N2CCCC(C)C2)cc1` (centres undefined): the values for the Percent Effect in test [1] and in test [2] were -3.31% and -3.21%, respectively.
With `Cc1cccc(N2CCN(C(=O)CN3CCN(CCO)CC3)CC2)c1`, the Percent Effect in test [1] was 1.98%; in test [2] it was 0.874%.
`CCc1nc(C2CCCN2Cc2nc(CCOC)no2)no1` (centres undefined): the results for the Percent Effect in test [1] and in test [2] were 5.05% and -11.9%, respectively.
For `Cc1nc(C2CCN(C(=O)c3ccc(=O)n(C)c3)CC2)c2sccn12` the same measures were 3.56% and -17.4%.
